The results in this text go back to PubChem BioAssay (NCATS).

Inconclusive results are not listed. The source made the active and inactive calls. Calls follow the shape of the dose curve; as a rule, active = well fitted curve in the direction sought with a large enough effect; inconclusive = small, poorly fitted or top-dose-only effect, or another doubt; inactive = no such curve, though single readings can be large; an effect the other way counts as inactive or inconclusive.

Assay [1] in a line: Quantitative High-Throughput drug screen in 47 multiple myeloma cell lines against the NCATS MIPE library collection: KMS26_JCRB cell viability assay (AID 1918975). Also: nearly all actives have a fitted effect of over 45% in size. Summed up:
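Steps: seed 500 cells per well; pin-transfer MIPE 4.0 library; incubate 48 h at 37C, 5% CO2, humidified; add CellTiter-Glo, 5 min room temperature; read luminescence.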

The nature of assay [2]: Quantitative High-Throughput drug screen in 47 multiple myeloma cell lines against the NCATS MIPE library collection: MMM1_PLB cell viability assay (AID 1918976). Also: nearly all actives have a fitted effect of over 35% in size. Summed up: (§1)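 MIPE 4.0 approved/investigational drugs; 500 cells/well; 48 h 37 °C humidified 5% CO2; CTG luminescence readout; DMSO = 100%, media = 0% viability.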
Assay [3] is described as follows: Quantitative High-Throughput drug screen in 47 multiple myeloma cell lines against the NCATS MIPE library collection: MOLP8_DSMZ cell viability assay (AID 1918977). Also: nearly all actives have a fitted effect of over 45% in size. The essentials:
as §1

A short description of assay [4]: Quantitative High-Throughput drug screen in 47 multiple myeloma cell lines against the NCATS MIPE library collection: NCIH929_DSMZ cell viability assay (AID 1918978). Also: nearly all actives have a fitted effect of over 35% in size. The essentials:
as §1

Assay [5] can be described thus: Quantitative High-Throughput drug screen in 47 multiple myeloma cell lines against the NCATS MIPE library collection: MM1S_ATCC cell viability assay (AID 1918980). Also: nearly all actives have a fitted effect of over 45% in size. Summed up: as §1
Assay [6] can be described thus: Quantitative High-Throughput drug screen in 47 multiple myeloma cell lines against the NCATS MIPE library collection: MM1R_ATCC cell viability assay (AID 1918981). Also: nearly all actives have a fitted effect of over 35% in size. The essentials:
as §1

Assay [7] can be described thus: Quantitative High-Throughput drug screen in 47 multiple myeloma cell lines against the NCATS MIPE library collection: LP1_DSMZ cell viability assay (AID 1918982). Also: nearly all actives have a fitted effect of over 35% in size. Summed up:
as §1

Assay [8] can be described thus: Quantitative High-Throughput drug screen in 47 multiple myeloma cell lines against the NCATS MIPE library collection: KMS28PE_JCRB cell viability assay (AID 1918983). Also: nearly all actives have a fitted effect of over 35% in size. The essentials:
as §1

A short description of assay [9]: Quantitative High-Throughput drug screen in 47 multiple myeloma cell lines against the NCATS MIPE library collection: L363_DSMZ cell viability assay (AID 1918984). Also: nearly all actives have a fitted effect of over 40% in size. Summed up: as §1
Assay [10] is described as follows: Quantitative High-Throughput drug screen in 47 multiple myeloma cell lines against the NCATS MIPE library collection: OCIMY1_PLB cell viability assay (AID 1918979). Also: nearly all actives have a fitted effect of over 35% in size. The essentials: as §1
Potency is read from the fitted curve at half-maximal effect.

With `CC[C@@]1(O)C(=O)OCc2c1cc1n(c2=O)Cc2cc3cc(O)ccc3nc2-1`, the Potency in [1] is 5260 nM (active); in assay [2], 11800 nM (active); in [3], 662 nM (active); in assay [4] it was 296 nM (active); in assay [5], 52.6 nM (active); in assay [6], 66.2 nM (active). Also, the Potency in assay [7] was 2640 nM (active); in [8] it was 469 nM (active); in [9] it was 935 nM (active).
With `N#CCNC(=O)c1ccc(-c2ccnc(Nc3ccc(N4CCOCC4)cc3)n2)cc1`, the Potency was 18700 nM (active) in assay [1]; 18700 nM (active) in assay [2]; 11800 nM (active) in [3]; 9350 nM (active) in [4]; 18700 nM (active) in assay [5]; 9350 nM (active) in assay [6]. The Potency in [7] was 20900 nM (active); in assay [8] it was 18700 nM (active).
For the compound `C[C@@]12O[C@@H](C[C@]1(O)CO)n1c3ccccc3c3c4c(c5c6ccccc6n2c5c31)CNC4=O`, the Potency in assay [1] is 5900 nM (active); in assay [2], 3320 nM (active); in assay [3], 209 nM (active); in [4], 469 nM (active); in assay [10], 2350 nM (active); in assay [5] it was 1050 nM (active). Further, the Potency in [7] is 5260 nM (active); in assay [8], 2090 nM (active).
For the compound `NC(=O)Nc1cc(-c2cccc(F)c2)sc1C(=O)N[C@H]1CCCNC1`, the Potency in assay [1] was 11800 nM (active); in assay [2], 4690 nM (active); in [3], 118 nM (active); in assay [4], 2640 nM (active); in assay [10], 4690 nM (active); in [5], 132 nM (active). Besides, the Potency is 148 nM (active) in assay [6], 2640 nM (active) in [8] and 16.6 nM (active) in assay [9].
With `Cn1c2ccccc2c2c3c(c4c5ccccc5n(CCC#N)c4c21)CNC3=O`, the Potency is 14800 nM (active) in assay [1]; 10500 nM (active) in assay [2]; 10500 nM (active) in assay [3]; 1870 nM (active) in assay [4]; 14800 nM (active) in [10]; 2090 nM (active) in assay [5]. Further, the figures for the Potency in assay [7], in assay [8] and in assay [9] were 14800 nM (active), 14800 nM (active) and 209 nM (active), respectively.
`CC(C)c1cnn2c(NCc3ccccc3)cc(N[C@@H](CO)[C@H](O)CO)nc12`: the Potency is 296 nM (active) in assay [1]; 332 nM (active) in assay [2]; 166 nM (active) in assay [3]; 166 nM (active) in [4]; 418 nM (active) in assay [10]; 235 nM (active) in assay [5]. Further, the figures for the Potency in [7], in assay [8] and in [9] were 264 nM (active), 296 nM (active) and 148 nM (active), respectively.
Consider `Cc1cc(CN2CCN(c3c(Br)cnc4nc(-c5ccc(N6CCN(C)CC6)cc5)[nH]c34)CC2)no1`, for which the Potency in assay [1] is 7430 nM (active); in assay [2] it was 23500 nM (active); in [3], 7430 nM (active); in [4], 2350 nM (active); in assay [5], 5900 nM (active); in [6], 13200 nM (active). Moreover, the values for the Potency in [7] and in assay [8] were 26400 nM (active) and 20900 nM (active), respectively.
For the compound `CC[C@H]1CN2CCc3cc(OC)c(OC)cc3[C@H]2C[C@@H]1C[C@@H]1NCCc2cc(OC)c(OC)cc21`, the Potency was 187 nM (active) in [1]; 264 nM (active) in [2]; 105 nM (active) in assay [3]; 469 nM (active) in [4]; 833 nM (active) in [10]; 83.3 nM (active) in [5]. In addition, the Potency in [7] is 332 nM (active); in [8], 296 nM (active); in [9], 59 nM (active).
Take `CCS(=O)(=O)c1cccc(-c2cc(C(=O)NC3CCN(C)CC3)c(C)c3[nH]c4ncc(C)cc4c23)c1`: the Potency in assay [1] is 2960 nM (active); in assay [2] it was 4180 nM (active); in assay [3], 1050 nM (active); in assay [4], 1180 nM (active); in assay [5], 1660 nM (active); in assay [6], 1660 nM (active). Besides, the Potency in [7] was 7430 nM (active); in assay [8] it was 1870 nM (active); in [9] it was 1480 nM (active).
For `CNC(=O)c1c(F)cccc1Nc1nc(Nc2cc3c(cc2OC)CCN3C(=O)CN(C)C)nc2[nH]ccc12`, the Potency in assay [1] was 264 nM (active); in assay [2], 46.9 nM (active); in [3], 7430 nM (active); in [4], 83.3 nM (active); in assay [10] it was 372 nM (active); in [7], 16600 nM (active). Further, the Potency in assay [8] was 132 nM (active). Further, the Potency result in [9] is “inactive”.
Regarding `COC(=O)Nc1nc2ccc(C(=O)c3ccc(F)cc3)cc2[nH]1`, the Potency in assay [1] is 5260 nM (active); in assay [2], 11800 nM (active); in assay [3], 418 nM (active); in assay [4], 743 nM (active); in assay [10] it was 662 nM (active); in [7], 935 nM (active). For the same compound, the Potency in assay [8] was 1660 nM (active).
In the case of `C=CC(=O)Nc1cc2c(Nc3ccc(F)c(Cl)c3)ncnc2cc1OCCCN1CCOCC1`, the Potency was 5260 nM (active) in assay [1]; 18700 nM (active) in assay [2]; 8330 nM (active) in assay [3]; 2640 nM (active) in assay [4]; 18700 nM (active) in assay [5]; 8330 nM (active) in assay [6]. The Potency in [7] was 16600 nM (active).
As to `CCOC(=O)C1=C(C)NC2=C(C(=O)CC(C)(C)C2)C1c1ccc(-c2ccccc2)cc1` (stereo not given), the Potency in assay [1] is 16600 nM (active); in assay [2], 23500 nM (active); in assay [3] it was 16600 nM (active); in assay [4], 20900 nM (active); in assay [5], 23500 nM (active).
Turning to `Nc1ccccc1NC(=O)c1ccc(CNC(=O)OCc2cccnc2)cc1`, the Potency is 4690 nM (active) in [1]; 4690 nM (active) in assay [2]; 1480 nM (active) in assay [3]; 1320 nM (active) in [4]; 935 nM (active) in [5]; 833 nM (active) in assay [6]. Moreover, the Potency in assay [7] was 1660 nM (active); in [9], 418 nM (active).
For `CC(C)c1ccccc1Cc1cc(C(=O)Nc2ccc(S(=O)(=O)c3ccccc3C(C)(C)C)cc2)c(O)c(O)c1O`, the Potency is 9350 nM (active) in assay [1]; 18700 nM (active) in [2]; 13200 nM (active) in assay [3]; 7430 nM (active) in assay [4]; 11800 nM (active) in [5]; 16600 nM (active) in assay [8]. Moreover, the Potency entry in assay [9] is “inactive”.
